# Laboratory results as given in PubChem BioAssay (Tox21).
# Results filed as inconclusive are left out. Active and inactive are the calls of the source. Unless noted, calls come from the whole dose curve.
# Experiment: qHTS assay to identify small molecule agonists of the NFkB signaling pathway (AID 1159509; active = well fitted curve in the direction sought with a large enough effect in the signal ratio in the repeat runs, not every such curve was filed as active; the % refers to the signal ratio)
# Conditions: NFkB-bla ME-180 cells, beta-lactamase FRET ratio, 5 h; series mostly up to 61 µM; activation: at the top concentration
# Summary of the method: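 NFkB-bla ME-180 cells with a beta-lactamase reporter under an NF-kB response element were plated overnight, treated with compounds in DMSO for 5 hr at 37 C, then loaded with FRET substrate for 1.5 hr at room temperature.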
# % is set by controls: 0 for no effect and ±100 for the full control effect.
row,Structure (SMILES),activation
1,O=C1c2ccccc2C(=O)N1CCl,0.0718% (inactive)
2,CC(=O)CCCCn1c(=O)c2c(ncn2C)n(C)c1=O,-0.0932% (inactive)
3,CCCCOC(=O)c1ccccc1,0.103% (inactive)
4,Brc1ccc(-c2ccccc2)cc1,0.257% (inactive)
5,CCOc1cc([N+](=O)[O-])c(OCC)cc1N1CCOCC1,-0.0169% (inactive)
6,O=C(CCNNC(=O)c1ccncc1)NCc1ccccc1,0.0141% (inactive)
7,COc1ccc(-c2cc(=O)c3c(O)cc(O[C@@H]4O[C@H](CO[C@@H]5O[C@@H](C)[C@H](O)[C@@H](O)[C@H]5O)[C@@H](O)[C@H](O)[C@H]4O)cc3o2)cc1O,-0.0367% (inactive)
8,Cc1cccc2nccnc12,0.075% (inactive)
9,O=C(OCC1(COC(=O)c2cccnc2)CCCC(COC(=O)c2cccnc2)(COC(=O)c2cccnc2)C1O)c1cccnc1,0.972% (inactive)
10,OC[C@H](Cc1cccc(O)c1)[C@H](CO)Cc1cccc(O)c1,-0.992% [at 78.8 µM] (inactive)
11,C=C(C)C(=O)OCCN(CC)CC,-0.0266% (inactive)
12,COCCc1ccc(OCC2CO2)cc1 (centres undefined),0.174% (inactive)
13,COC(=O)c1ccccc1C(=O)c1ccc(OCCN2CCCCC2)cc1,0.197% (inactive)
14,CC(C)=O,-0.763% (inactive)
15,O=C(O)c1cc(Br)c(O)c(Br)c1,0.168% (inactive)
16,CCNC(=O)C1CC(C)CCC1C(C)C (centres undefined),-0.671% (inactive)
17,O=C(O)c1cc(Cl)cc([N+](=O)[O-])c1Cl,0.0517% (inactive)
18,CC1=C(C(=O)O)N2C(=O)[C@@H](NC(=O)[C@H](N)c3ccc(O)cc3)[C@H]2SC1,0.724% (inactive)
19,C[C@H](CCC(=O)O)[C@H]1CC[C@H]2[C@@H]3C(=O)C[C@@H]4CC(=O)CC[C@]4(C)[C@H]3CC(=O)[C@]12C,-0.516% (inactive)

row,Structure (SMILES),activation
1,NC(CO)C(=O)NNCc1ccc(O)c(O)c1O (centres undefined),-0.759% (inactive)
2,COC(=O)[C@@H]1[C@H]2C[C@H]3c4[nH]c5ccccc5c4CCN3C[C@@H]2CC[C@@H]1O,0.389% (inactive)
3,CCC(C)NC(N)=O (centres undefined),-0.0625% (inactive)
4,COc1nccnc1NS(=O)(=O)c1ccc(N)cc1,-0.112% (inactive)
5,O=C(NCCN1CCOCC1)c1ccc(Cl)cc1,0.57% (inactive)
6,Cc1ccccc1OCC(O)CO (centres undefined),-0.176% (inactive)
7,N[C@@H](CCC(=O)N[C@@H](CS)C(=O)NCC(=O)O)C(=O)O,-0.349% [at 28.5 µM] (inactive)
8,CN(CCOc1ccc(NS(C)(=O)=O)cc1)CCc1ccc(NS(C)(=O)=O)cc1,-0.087% (inactive)
9,COc1ccc2nc(SCc3ncc(C)c(OC)c3C)[nH]c2c1,-0.439% (inactive)
10,CCCCCOC(=O)CCC,-0.0143% (inactive)
11,CC(=O)Nc1cccc(C)c1,0.0755% [at 78.8 µM] (inactive)
12,CC(C)OC(=O)CCCCC(=O)OC(C)C,-0.187% (inactive)
13,COC(=O)CCc1ccc(OCC(O)CNC(C)C)cc1 (centres undefined),0.336% (inactive)
14,O=C(CCN1CCN(CCO)CC1)N1c2ccccc2Sc2ccc(C(F)(F)F)cc21,0.649% (inactive)
15,CCOCCOCCOCC,-0.135% (inactive)
16,N[C@@H](CCC(=O)Nc1ccc([N+](=O)[O-])cc1)C(=O)O,-0.982% (inactive)
17,Cc1ccc2ccc(Cl)cc2n1,0.578% (inactive)
18,NNc1nnc(NN)c2ccccc12,-0.197% (inactive)

# Experiment: qHTS assay to identify small molecule agonists of the NFkB signaling pathway - cell viability counter screen (AID 1159515); note: nearly all actives have a fitted effect of over 55% in size
# Conditions: NFkB-bla ME-180 viability, CellTiter-Glo luminescence, 5 h; series mostly up to 61 µM; activity, negative = cytotoxic: at the top concentration
# Summary of the method: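 NFkB-bla ME-180 cells, 2,000/well, plated overnight at 37 C; compound added for 5 hr at 37 C. Viability read in the same wells as the bla reporter, by CellTiter-Glo luminescence after 30 min at room temperature.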
row,Structure (SMILES),"activity, negative = cytotoxic"
1,O=C1c2ccccc2C(=O)N1CCl,-1.29% (inactive)
2,CC(=O)CCCCn1c(=O)c2c(ncn2C)n(C)c1=O,-3.95% (inactive)
3,CCCCOC(=O)c1ccccc1,3.3% (inactive)
4,Brc1ccc(-c2ccccc2)cc1,12.3% (inactive)
5,CCOc1cc([N+](=O)[O-])c(OCC)cc1N1CCOCC1,-2.97% (inactive)
6,O=C(CCNNC(=O)c1ccncc1)NCc1ccccc1,-0.45% (inactive)
7,COc1ccc(-c2cc(=O)c3c(O)cc(O[C@@H]4O[C@H](CO[C@@H]5O[C@@H](C)[C@H](O)[C@@H](O)[C@H]5O)[C@@H](O)[C@H](O)[C@H]4O)cc3o2)cc1O,11.2% (inactive)
8,Cc1cccc2nccnc12,-2.11% (inactive)
9,O=C(OCC1(COC(=O)c2cccnc2)CCCC(COC(=O)c2cccnc2)(COC(=O)c2cccnc2)C1O)c1cccnc1,-11.8% (inactive)
10,OC[C@H](Cc1cccc(O)c1)[C@H](CO)Cc1cccc(O)c1,-5.16% [at 78.8 µM] (inactive)
11,C=C(C)C(=O)OCCN(CC)CC,8.43% (inactive)
12,COCCc1ccc(OCC2CO2)cc1 (centres undefined),6.05% (inactive)
13,COC(=O)c1ccccc1C(=O)c1ccc(OCCN2CCCCC2)cc1,0.526% (inactive)
14,CC(C)=O,-0.319% (inactive)
15,O=C(O)c1cc(Br)c(O)c(Br)c1,-0.436% (inactive)
16,CCNC(=O)C1CC(C)CCC1C(C)C (centres undefined),-11.7% (inactive)
17,O=C(O)c1cc(Cl)cc([N+](=O)[O-])c1Cl,6.81% (inactive)
18,CC1=C(C(=O)O)N2C(=O)[C@@H](NC(=O)[C@H](N)c3ccc(O)cc3)[C@H]2SC1,-9.78% (inactive)
19,C[C@H](CCC(=O)O)[C@H]1CC[C@H]2[C@@H]3C(=O)C[C@@H]4CC(=O)CC[C@]4(C)[C@H]3CC(=O)[C@]12C,13% (inactive)

row,Structure (SMILES),"activity, negative = cytotoxic"
1,NC(CO)C(=O)NNCc1ccc(O)c(O)c1O (centres undefined),-4.13% (inactive)
2,COC(=O)[C@@H]1[C@H]2C[C@H]3c4[nH]c5ccccc5c4CCN3C[C@@H]2CC[C@@H]1O,-3.53% (inactive)
3,CCC(C)NC(N)=O (centres undefined),-6.85% (inactive)
4,COc1nccnc1NS(=O)(=O)c1ccc(N)cc1,10.5% (inactive)
5,O=C(NCCN1CCOCC1)c1ccc(Cl)cc1,-1.54% (inactive)
6,Cc1ccccc1OCC(O)CO (centres undefined),2.38% (inactive)
7,N[C@@H](CCC(=O)N[C@@H](CS)C(=O)NCC(=O)O)C(=O)O,6.37% [at 28.5 µM] (inactive)
8,CN(CCOc1ccc(NS(C)(=O)=O)cc1)CCc1ccc(NS(C)(=O)=O)cc1,6.06% (inactive)
9,COc1ccc2nc(SCc3ncc(C)c(OC)c3C)[nH]c2c1,0.56% (inactive)
10,CCCCCOC(=O)CCC,-2.36% (inactive)
11,CC(=O)Nc1cccc(C)c1,-10.5% [at 78.8 µM] (inactive)
12,CC(C)OC(=O)CCCCC(=O)OC(C)C,3.14% (inactive)
13,COC(=O)CCc1ccc(OCC(O)CNC(C)C)cc1 (centres undefined),3.08% (inactive)
14,O=C(CCN1CCN(CCO)CC1)N1c2ccccc2Sc2ccc(C(F)(F)F)cc21,-10% (inactive)
15,CCOCCOCCOCC,-2.61% (inactive)
16,N[C@@H](CCC(=O)Nc1ccc([N+](=O)[O-])cc1)C(=O)O,-7.3% (inactive)
17,Cc1ccc2ccc(Cl)cc2n1,2.79% (inactive)
18,NNc1nnc(NN)c2ccccc12,-16.2% (inactive)
